This note sets out measurements from the supplement of paper PMC12024424.

Where a name gives a salt, the structure may show the parent alone.

The assay has as its system Staphylococcus aureus Sa2 (MRSA, cystic fibrosis isolate). The assay can be described thus: growth reduction vs untreated control (OD550); higher = stronger antibacterial activity. As to conditions: 0.1 mM; 24 h. As for the experimental part: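 Single-dose screen of the MedChem Express Drug Repurposing Library (0.1 mM, 1% DMSO) against planktonic MRSA S. aureus Sa2 (CF isolate) in TSB in 96-well plates, 37 °C aerobic, 24 h. Assays were run in triplicate and repeated twice.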
In the case of `O=C(O)c1nn(Cc2ccc(Cl)cc2Cl)c2ccccc12` [Lonidamine], the growth reduction was found to be 90.9%.
In turn, `CCNC1=Nc2ccc(Cl)cc2C(C)(c2ccccc2)O1` (stereo not drawn) [Etifoxine] came in with a growth reduction of 100%.
For `Cc1cc2c(C(C)C)c(O)c(O)c(C=O)c2c(O)c1-c1c(C)cc2c(C(C)C)c(O)c(O)c(C=O)c2c1O` [Gossypol (acetic acid)], the growth reduction stood at 99.3%.
Take `CC[C@H](C)C1O[C@]2(C=C[C@@H]1C)C[C@@H]1C[C@@H](C/C=C(\C)[C@@H](O[C@H]3C[C@H](OC)[C@@H](O[C@H]4C[C@H](OC)[C@H](NC)[C@H](C)O4)[C@H](C)O3)[C@@H](C)/C=C/C=C3\CO[C@@H]4[C@H](O)C(C)=C[C@@H](C(=O)O1)[C@]34O)O2` (stereo partly drawn) [Emamectin (Benzoate)]: the growth reduction came out at 98%.
The value for `COc1cccc2c1cc([N+](=O)[O-])c1c(C(=O)O)cc3c(c12)OCO3` [Aristolochic acid A] was 95.3%; that for `Cc1cc2c(C(C)C)c(O)c(O)c(C=O)c2c(O)c1-c1c(C)cc2c(C(C)C)c(O)c(O)c(C=O)c2c1O` [(R)-(-)-Gossypol acetic acid] was 96%.
Regarding `Fc1ccc(C(OCCN2CCN(CCCc3ccccc3)CC2)c2ccc(F)cc2)cc1` [Vanoxerine (dihydrochloride)], the growth reduction amounted to 100%.
The value for `O=C(CNC(=O)c1ccc(C2=NOC(c3cc(Cl)cc(C(F)(F)F)c3)(C(F)(F)F)C2)c2ccccc12)NCC(F)(F)F` (stereo not drawn) [Afoxolaner] was 100%; that for `O=c1[nH]c2ccccc2n1C1CCN(CCCC(c2ccc(F)cc2)c2ccc(F)cc2)CC1` [Pimozide] was 100%; that for `O=c1c2ccccc2[se]n1-c1ccccc1` [Ebselen] was 99.8%.
The figure for `C[S+]([O-])CCCCN=C=S` (stereo not drawn) [Sulforaphane] is 97.9%; for `c1ccc2c(c1)Sc1ccccc1N2CC1CN2CCC1CC2` (stereo not drawn) [Mequitazine] it is 99.3%.
On to `Cc1cc2c(C(C)C)c(O)c(O)c(C=O)c2c(O)c1-c1c(C)cc2c(C(C)C)c(O)c(O)c(C=O)c2c1O` [Gossypol], for which the growth reduction was 98.4%.
